EBV LMP1 NFkB = reduces LMP1-driven NF-kappaB luciferase signal; LMP1-induced NF-kappaB luciferase reporter cells, luminescence; inhibition, % at 12.5 µM; 0.69% of 350,000 active; in the data active = inhibition above about 41%
CF NFkB inh = blocks PAF-induced NF-kB reporter in cystic fibrosis cells. KKLEB NF-kB-GFP reporter, GFP fluorescence overnight. inhibition, % at 5 µM. 0.86% of 360,000 active. AID 588850;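 active = at least 50% inhibition at 5 µM, scaled per plate between neutral and stimulator controls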;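 also: PAF is a Pseudomonas aeruginosa culture filtrate used as stimulus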
Shn3 inh set2 = inhibitors of Schnurri-3 3'UTR reporter in osteoblasts; Clone20 osteoblast Shn3 3'UTR firefly luciferase, 24 h; inhibition, % at 12.5 µM; 0.52% of 360,000 active; AID 588674;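 active = mean inhibition of at least 75% with every replicate also reaching 75%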
Peg3 promoter = inhibitors of Peg3 promoter; AID 588405; inhibition, % at 20 µM; 1.7% of 360,000 active; HeLa PEG-Prom luciferase reporter, luminescence, overnight;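 active = inhibition of at least 50% at 20 µM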
KKLEB tox = reduces viability of KKLEB cystic fibrosis airway cells. 0.36% of 360,000 active. KKLEB CF airway cells viability, ATPlite luminescence, overnight; stronger effect = lower value; cells stimulated with P. aeruginosa culture filtrate. AID 602141. activity change (cytotoxicity), % at 5 µM;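 active = corrected activity change at or below -50% at 5 µM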
MITF TRPM1 inh = reduces MITF-dependent TRPM1 promoter luciferase signal. AID 488899. inhibition, % at 12.5 µM. 0.83% of 330,000 active. SK-MEL-5 TRPM1 promoter luciferase, 24 h;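 active = mean inhibition across replicates of 60% or more, whatever share of single replicates reaches that level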
Numbers stand for hits; i = inactive; nt = not tested or not shown. The list is not random: actives were taken first. Their share in the collection is about 2.9%.

SMILES	EBV LMP1 NFkB	CF NFkB inh	Shn3 inh set2	Peg3 promoter	KKLEB tox	MITF TRPM1 inh
O=C(Nc1cccc2ncccc12)c1ccc([N+](=O)[O-])o1	i	i	i	51	i	i
COc1ccc(-c2cc(-c3nnc(COC(=O)C4CC4)o3)c3ccccc3n2)cc1OC	i	i	i	i	i	i
Cc1cccc(NC(=O)CSc2nc3ccccc3c(=O)n2C)c1C	i	i	87	i	i	nt
Clc1cccc(Cl)c1/C=C/c1nc2ccccc2[nH]1	i	i	i	i	i	i
COc1ccc(Br)cc1CN(C)C(=O)c1ccccc1SCC(=O)N1CCCC1	i	i	i	i	i	i
COc1ccc(C=C2OC(=O)C(C(C)=O)=C2O)cc1	51	i	i	i	i	nt
CCOc1ccc(N2C(=O)S/C(=C\c3ccc(O)c(OC)c3)C2=O)cc1	i	i	i	i	i	i
COc1ccc(OC)c2nc3c(C(=O)NCCN(C)C)cccc3nc12	i	i	i	89.6	i	72.9
OC(c1ccc(Cl)c(F)c1)c1ncc(-c2cccc(F)c2)[nH]1 (stereo not drawn)	nt	i	i	i	i	nt
COc1ccccc1NC(=O)Nc1nc(C(N)C2CCCCC2)cs1 (stereo not drawn)	nt	i	i	82	i	nt
O=C1c2ccccc2-c2nccnc21	i	i	i	i	i	i
c1ccc2scnc2c1	i	i	i	i	i	i
CCn1c2ccccc2c2cc(/C=N/NC(=O)c3ccc(O)cc3)ccc21	84	i	i	i	i	i
Cc1cccc2sc(NNC(=O)c3ccc(S(=O)(=O)N4CCc5ccccc5C4)cc3)nc12	i	i	i	61	i	i
COc1ccc(CCn2c(SCC(=O)Nc3cc(C)on3)nc3ccccc3c2=O)cc1OC	i	64	i	i	-79	i
CCCCCC(=O)N1C[C@@H](O)[C@H](n2cc(COC(=O)c3ccccc3)nn2)C[C@@H]1c1ccc(OC)cc1	i	i	i	i	i	nt
COc1ccc(NC(=O)c2cc(C3CCCCN3C(=O)OCc3ccccc3)on2)c(C)c1 (stereo not drawn)	nt	i	i	i	i	nt
C=CCN1C=C/C(=C\C=C(C#N)C#N)c2ccccc21	i	i	i	i	i	i
COc1cc(Nc2ccn3nccc3n2)cc(OC)c1OC	nt	i	i	i	i	nt
CN(C)CCCN(C(=O)c1ccc(Br)s1)c1nc2cc3c(cc2s1)OCCO3	i	i	i	i	i	i
CCOC(=O)c1c(C)[nH]c(C(=O)COC(=O)[C@H](C)N2C(=O)C3CCCCC3C2=O)c1C (stereo partly drawn)	i	i	93	i	i	i
CCN(C(=O)CSc1nc2scc(-c3ccccc3)c2c(=O)n1N)C1CCS(=O)(=O)C1 (stereo not drawn)	i	i	i	i	i	i
COc1ccc2c(Cl)c(C(=O)N/N=C/c3ccc4c(c3)OCO4)sc2c1	i	i	i	51.2	i	i
CCC(NC(=O)CSc1nnnn1C1CC1)c1ccc(Br)cc1 (stereo not drawn)	i	i	i	i	i	i
COc1ccc(N2CCN(C3CCCN(Cc4ccc(F)cc4)C3)CC2)cc1 (stereo not drawn)	i	i	i	i	i	i
SMILES	EBV LMP1 NFkB	CF NFkB inh	Shn3 inh set2	Peg3 promoter	KKLEB tox	MITF TRPM1 inh
Cc1cc(C(=O)N/N=C/c2ccc([N+](=O)[O-])o2)c(C)o1	i	i	i	i	i	83
CSC(SC)=C(C#N)C(=O)c1ccccc1	i	i	i	99	-50	65
CN1CCn2cnc(C(=O)Nc3ccc(Cl)cc3)c2C1=O	i	i	i	i	i	nt
COc1cc2ncnc(N[C@H](C)c3ccccc3)c2cc1OC	i	i	89.5	i	i	i
COc1cccc(C(=O)Nc2cccc(-c3nnc(-c4ccccc4)o3)c2)c1	i	i	i	i	i	i
COc1ccc(NC(=O)N(C)[C@H]2C[C@H]3c4[nH]c5ccccc5c4CCN3C[C@H]2[C@H](C)O)cc1	i	i	i	i	i	nt
CCCC(=O)N1CCN(c2ccc(NC(=O)c3ccc(N4CCCC4)c([N+](=O)[O-])c3)cc2Cl)CC1	i	i	i	i	i	i
CCCc1[nH]nc2c1C(c1cn[nH]c1-c1ccc(F)cc1)C(C#N)=C(N)O2 (stereo not drawn)	i	i	i	i	i	61
NC(=O)c1ccc(Nc2nc(C(N)COCc3ccccc3)cs2)cc1 (stereo not drawn)	nt	i	i	i	i	nt
Nc1ccc(C(=O)NN2C(=O)[C@H](Cl)C2c2ccc(Cl)cc2)cc1 (stereo partly drawn)	i	90.9	98.7	102.0	-78.9	80.5
CCCS(=O)(=O)NC(=O)C1(C)CCCN(C(=O)c2cncc(Br)c2)C1 (stereo not drawn)	nt	i	i	i	i	nt
CSc1ccc(CN2CCC2(C)C(=O)NC2CCc3ccccc32)cc1 (stereo not drawn)	nt	i	i	i	i	nt
Cc1sc2ncnc(N3CCC(C(=O)N(C)CC(=O)Nc4ccccc4Cl)CC3)c2c1C	i	i	i	i	i	i
Cc1cccc(C)c1-c1ccc(CN2C(CC(C)C)C(=O)N(Cc3cn(CC4CCCCC4)nn3)CCS2(=O)=O)cc1 (stereo not drawn)	i	i	i	i	i	i
CC(C)(C)C(=O)/C=c1\s/c(=C\c2ccc(-c3ccc([N+](=O)[O-])cc3)o2)c(=O)n1CC(=O)NC(N)=O	i	i	i	55	i	i
CCNC(=O)C1(C)CCN(C(=O)c2ccc(C#N)cc2)C1 (stereo not drawn)	nt	i	i	i	i	nt
O=C1CCc2cc(OCCCCc3nnnn3C3CCCCC3)ccc2N1	73.2	i	i	i	i	i
O=[N+]([O-])c1ccc(N=Nc2c(Cl)cc(O)cc2Cl)cc1	i	56	i	72	-70	i
COc1ccc(C)cc1Nc1n[n+](-c2ccccc2)c(-c2c(OC)ccc3ccccc23)s1	44	i	i	56	i	66
CC(=O)O[C@]1(C(C)=O)CC[C@H]2[C@@H]3C=C(Cl)C4=CC(=O)CC[C@]4(C)[C@H]3CC[C@@]21C	i	i	i	i	i	i
N#Cc1ccccc1S(=O)(=O)NC(=O)[C@H]1O[C@@H](n2cnc3c(N)ncnc32)[C@H](O)[C@@H]1O	nt	i	i	i	i	nt
NC(=S)NN=C1c2ccccc2-c2c(F)c(F)c(F)c(F)c21	i	i	i	96.5	i	i
CN1CCN(C2Cc3ccc(F)cc3Sc3cc(F)c(Cl)cc32)CC1 (stereo not drawn)	i	i	nt	107.0	i	i
COCCCNC(=O)CN1C(=O)COc2ccc(S(=O)(=O)N3CCOCC3)cc21	57	i	i	i	i	i
CC(C)CC(N)c1csc(Nc2cc(Oc3ccccc3)ncn2)n1 (stereo not drawn)	nt	i	i	63	i	nt
CC(C)(C)c1ccc(CC(=O)N2CCC2(C)C(=O)NCc2cccs2)cc1 (stereo not drawn)	nt	i	i	i	i	nt
Cc1ccc(S(=O)(=O)NC(=O)C2(C)CCN2C(=O)CCc2ccc(Cl)cc2Cl)cc1 (stereo not drawn)	nt	i	i	i	i	nt

Source: PubChem (several laboratories)
